High-throughput results: PubChem BioAssay, several laboratories
MEKK3 PB1 HTS = modulators of MEKK3-MEK5 PB1 binding, primary screen, biochemical, wildtype MEKK3, multiplex bead flow cytometry, Alexa488-MEK5; Mitogen-activated protein kinase kinase kinase 3 (Homo sapiens), Q99759; bead-based flow cytometry, Alexa488-MEK5 binding to MEKK3; actives lie on both sides; 0 = blocked by unlabeled MEK5, 100 = vehicle; binding response (% of control), % at 10 µM; hit rate 1.4% among 290,000; AID 1529, 2009;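 active means binding response more than 3 SD above or below the average of its plate-row segment, actives on both sides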;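 further: Alexa488 bead fluorescence after subtracting the streptavidin-only scavenger bead signal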
CendR NRP1 mod = modulators of CendR peptide binding to NRP-1, primary screen, biochemical, fluorescence polarization, uHTS; Neuropilin-1 (Homo sapiens), O14786; FAM-RPARPAR peptide binding to NRP-1; inhibition, % at 25 µM; hit rate 0.85% among 360,000;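 active means inhibition or corrected inhibition above about 18%, plus a signal ratio from 0.5 to 1.5, limit read from the data, passing the limit was not always enough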
MEKK2 WT-MEK5 = modulators of MEK5 binding to wildtype MEKK2, primary screen, biochemical, multiplex bead flow cytometry, Alexa488-MEK5. binding response (% of control), % at 10 µM. Alexa488-MEK5 binding to MEKK2 WT; actives lie on both sides. hit rate 1.1% among 290,000. AID 1531, 2009. Mitogen-activated protein kinase kinase kinase 2 (Homo sapiens), Q9Y2U5; in the data active means binding response below about 67% or above about 130%
MEKK2 mut-MEK5 = MEK5 binding signal on mutant MEKK2 PB1, primary screen, biochemical, multiplex bead flow cytometry, Alexa488-MEK5; hit rate 0.35% among 290,000; Alexa488-MEK5 binding to MEKK2 mutant; percent response, % at 10 µM; in the data active means percent response above about 24%, passing the limit was not always enough
SKN-1 block = suppressors of acrylamide-induced Pgst-4::GFP reporter in worms, primary screen, SKN-1 inhibitor project, whole organism, uHTS, GFP/RFP fluorescence ratio, strain VP596; C. elegans VP596 Pgst-4::GFP/RFP ratio, 24 h; inhibition, % at 21.8 µM; hit rate 0.49% among 360,000;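 active means interference check ratio from 0.5 to 1.5 plus GFP to RFP signal ratio inhibition reaching or exceeding a fixed threshold, cut at about 30% in these data, passing the limit was not always enough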
* = called active by the depositor; nt = no result shown; ! = repeats disagree; [ ] = dose if it differs, or a comment. Shown are actives, neighbours in structure and some others; about 3.2% of the full set was active somewhere.

SMILES	MEKK3 PB1 HTS	CendR NRP1 mod	MEKK2 WT-MEK5	MEKK2 mut-MEK5	SKN-1 block
CC(C)(C)OC(=O)N1CCC[C@H]1C(=O)N1CCC[C@H]1C(=O)NCc1ccncc1	nt	1	nt	nt	-5
O=C1CCN(Cc2ccccc2)S(=O)(=O)c2ccccc21	97	24*	96	4	12
CC(=O)Nc1ccc(-c2ccnc3c2CC(C(=O)NCc2ccco2)O3)cc1 (stereo not drawn)	nt	5	nt	nt	13
Cc1ccc2nc(NC(=O)C3CCN(C(=O)c4ccc(F)cc4)CC3)sc2c1	99	11	107	6	-14
N#C/C(=C\c1ccc(-c2ccccc2)o1)C(=O)Nn1cnnc1	103	-10	106	1	51*
CC(c1ccncc1)C(C)c1ccncc1 (stereo not drawn)	nt	23*	nt	nt	5
Cc1ccccc1NC(=O)c1cc[n+]([O-])cc1	104	7	169*	18	-4
Cc1cc(C)c(S(=O)(=O)Nc2ccccc2C(=O)N2CCCC2)c(C)c1	102	-4	99	0	4
O=C(CSc1ccc(Cl)cc1)N1CCN(c2ncc(C(F)(F)F)cc2Cl)CC1	103	7	98	-7	56*
Cc1cc(C)nc(SCC(=O)Nc2ncc(Cc3cccc(Cl)c3)s2)n1	92	-3	95	-3	5
O=C(NCCCN1CCCC1)c1ccc(CS(=O)(=O)c2ccc(Br)cc2)o1	nt	-2	nt	nt	-6
CCOC(=O)C1=CCN(S(=O)(=O)c2ccccc2C)C1c1ccc(C)cc1 (stereo not drawn)	nt	11	nt	nt	-3
Cc1ccc(NC(=O)COC(=O)C2(C)CC2(Cl)Cl)cc1S(=O)(=O)N1CCOCC1 (stereo not drawn)	nt	-6	nt	nt	41*
Cc1ccc2c(-c3csc(N)n3)c[nH]c2c1	87	nt	88	-3	nt
CSCCC(=O)N1CCCC(N(C)CCc2ccccc2)C1 (stereo not drawn)	108	-5	110	8	-26
CC1(Cc2ccc(Cl)cc2)C(=O)Nc2ccc(-c3cccnc3)cc21 (stereo not drawn)	nt	5	nt	nt	39*
Clc1ccc(OCCCc2nc(-c3ccncc3)no2)c(Cl)c1	95	-13	101	0	43*
CCC(C)NC(=O)c1ccc(NC(=O)C2=C(C)OCCS2)cc1 (stereo not drawn)	100	4	105	8	9
c1ccc(SCc2cc(-c3ccccc3)no2)cc1	100	3	99	1	55*
O=C1CCN(Cc2cccnc2)CCN1[C@H](CO)c1ccccc1	102	22*	100	2	11
CCc1nc2c(OCC3CCCCC3)cccn2c1N(C=O)Cc1ccc(OC)cc1	nt	-19	nt	nt	17
COC(=O)[C@]12CCCCC=C1N(CCc1ccc(OC)c(OC)c1)C(=O)[C@H](CC(=O)N1CCC(c3ccccc3)CC1)C2	nt	1	nt	nt	-3
O=C(NCCOC(=O)c1ccccc1)c1ccccc1	nt	22*	nt	nt	11
O=C(Nc1nc2c(F)cc(F)cc2s1)c1ccccn1	96	-17	95	-1	37*
CCOc1ccc(NC(=O)NNC(=O)c2ccc3ccccc3c2O)cc1	105	26*	111	6	-6
SMILES	MEKK3 PB1 HTS	CendR NRP1 mod	MEKK2 WT-MEK5	MEKK2 mut-MEK5	SKN-1 block
N#Cc1ccc(OCC(=O)N2CCN(c3ccc(C(F)(F)F)cn3)CC2)cc1	nt	11	nt	nt	14
COCCN(C(=O)COC(=O)C1(c2ccccc2)CC1)c1c(N)n(CC(C)C)c(=O)[nH]c1=O	nt	-7	nt	nt	11
CN(c1cccc(Cl)c1)S(=O)(=O)c1cccc(C(=O)NCc2ccncc2)c1	nt	24*	nt	nt	-3
O=C(CN(Cc1ccco1)C(=O)CNS(=O)(=O)c1ccc(Cl)cc1)NC1CCCCC1	102	-4	103	3	38*
O=c1c(-c2ccc(Br)cc2)coc2c(CN3CCCCC3)c(O)ccc12	100	0	103	2	2
Cc1c(C(=O)/C=C/c2cccs2)oc2ccc(F)cc12	100	-5	95	1	52*
CCOc1ccc(-c2cnc3ccccc3n2)cc1	102	-1	101	4	35*
CCc1ccc(NC(=O)CSc2n[nH]c(=O)n2C2CC2)cc1	nt	11	nt	nt	5
CCc1ccccc1NC(=O)c1ccccc1N1C(=O)C2C3C=CC(C3)C2C1=O (stereo not drawn)	95	22*	97	1	-4
O=C1c2ccc(Cl)cc2S(=O)(=O)c2cccc(C(=O)N3CCC(Cc4ccccc4)CC3)c21	nt	26*	nt	nt	-6
CC(=O)NCCn1ccc2ccccc21	113	32*	114	11	-19
COc1ccc(C)cc1S(=O)(=O)n1c([N+](=O)[O-])cnc1C	100	4	104	-1	21
CC(=O)Nc1ccc(C(=O)Nc2cccc(S(=O)(=O)N(C)c3ccccc3)c2)cc1	nt	26*	nt	nt	2
CCN1CCN(Cc2ccc(NC(=O)c3ccc(C)c(NC(=O)c4ccc5n[nH]nc5c4)c3)cc2C(F)(F)F)CC1	115	-14	88	11	-16
CCOC(=O)/C(=C/C=C1\Sc2ccccc2N1CC)C(C)=O	104	138	94	-3	15
CCOc1cc(C(=O)N2CCC(CC3CC(c4ccccc4)=NO3)(C(=O)NCc3ccc(OC)cc3)CC2)cc(OCC)c1OCC (stereo not drawn)	99	45*	98	-6	13
CC(=O)C[C@@H](O)CC(=O)[C@@H]1OC(=O)[C@H](C)CCCCc2ccccc21	nt	10	nt	nt	2
CC(C)(C)OC(=O)C[C@H]1C/C=C\C[C@H](CC(=O)N[C@H](CO)Cc2ccccc2)C(=O)N2CCC[C@@H]2COC1=O	nt	7	nt	nt	-20
O[C@@H]1CN(Cc2cccs2)[C@@H](c2ccccc2)C[C@H]1n1cc(C2CC2)nn1	nt	-4	nt	nt	-6
COc1ccc(-c2nc(-c3cccs3)no2)cc1	95	-10	95	-4	38*
Fc1ccc(-c2n[nH]c(=S)n2-c2ccc3c(c2)OCCO3)cc1	104	-14	99	-11	-1
